Experimental data: PubChem BioAssay (NCATS)
Several values for one entry are separate records, joined by “and”; a condition that tells them apart may be missing. Equal entries are not always repeated. Records with an inconclusive call do not appear. Activity calls are given as the source filed them. Unless noted, the call rests on the fitted dose curve; in most records, active means well fitted curve in the direction sought with a large enough effect; inconclusive means small, poorly fitted or top-dose-only effect, or another doubt; inactive means no such curve, though single readings can be large; an effect the other way counts as inactive or inconclusive.

What was measured:
[1] = NFAT Signaling Pathway (AID 444; active means well fitted curve in either direction with a large enough effect, not every such curve was filed as active;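 further: carbachol stimulus at about its EC50 of 1 µM final; on the % scale 0 is the no-effect control and ±100 the full control effect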); details: Jurkat NFAT-bla M1, carbachol, beta-lactamase ratio, 5 h; at 38 µM (top of the series)
Summary of the method: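 Jurkat cells carrying an NFAT-driven β-lactamase reporter and co-transfected muscarinic M1 receptor were treated with compound plus carbachol (1 uM final, an EC50 level) for 5 h at 37 °C. CCF4 loading followed for 1 h at RT; 460/530 nm ratio gave %activity.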

[2] = target: Glucocorticoid receptor (Homo sapiens) (UniProt P04150); test: GR-GFP Redistribution (AID 450;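 active means compounds whose dose series gives a full or clear partial fitted curve of increased nuclear translocation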; further: potency means the concentration at half of the fitted maximal effect); details: U2OS GR-GFP nuclear translocation, laser cytometry, 2 h
Chain of Glucocorticoid receptor (Homo sapiens) (P04150 whole entry, looked up): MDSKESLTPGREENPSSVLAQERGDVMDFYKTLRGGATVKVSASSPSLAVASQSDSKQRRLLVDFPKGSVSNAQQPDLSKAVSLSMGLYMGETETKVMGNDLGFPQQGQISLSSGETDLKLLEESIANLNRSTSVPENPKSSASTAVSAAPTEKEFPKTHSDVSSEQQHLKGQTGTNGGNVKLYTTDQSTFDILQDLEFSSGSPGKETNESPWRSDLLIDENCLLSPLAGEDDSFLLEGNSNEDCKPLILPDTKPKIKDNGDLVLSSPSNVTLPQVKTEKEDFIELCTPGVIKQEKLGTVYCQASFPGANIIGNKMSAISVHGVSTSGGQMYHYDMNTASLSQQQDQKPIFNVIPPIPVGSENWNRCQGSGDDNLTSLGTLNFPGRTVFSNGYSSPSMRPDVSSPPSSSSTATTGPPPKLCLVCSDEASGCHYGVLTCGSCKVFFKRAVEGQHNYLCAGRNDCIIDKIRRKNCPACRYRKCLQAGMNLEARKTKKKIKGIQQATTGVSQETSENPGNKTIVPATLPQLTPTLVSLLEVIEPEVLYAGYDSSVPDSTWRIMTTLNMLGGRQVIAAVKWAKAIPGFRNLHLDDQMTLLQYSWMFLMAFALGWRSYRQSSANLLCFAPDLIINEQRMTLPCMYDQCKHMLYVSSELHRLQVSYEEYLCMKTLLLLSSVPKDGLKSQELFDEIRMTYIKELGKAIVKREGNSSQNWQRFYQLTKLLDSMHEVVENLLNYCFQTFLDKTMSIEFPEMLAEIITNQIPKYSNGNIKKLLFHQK

[3] = target: Mitogen-activated protein kinase 10 (Mus musculus) (UniProt Q61831); test: JNK3 AlphaScreen Assay (AID 530; active means well fitted curve in either direction with a large enough effect, not every such curve was filed as active;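 further: kinase came from lysate of stimulated human HepG2 cells; signal reports phosphorylation of biotinylated GST-cJun 1-79 at Ser73 with 10 µM ATP; on the % scale 0 is the no-effect control and ±100 the full control effect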)
Summary of the method: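 JNK3 came from HepG2 lysates pre-activated with IL-1beta and TNF-alpha and phosphorylated biotinylated GST-cJun (1-79) at 10 uM ATP, pH 7.6, room temperature. Compounds were titrated. AlphaScreen signal used anti-phospho-cJun (Ser73) antibody.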

[4] = target: 3',5'-cyclic-AMP phosphodiesterase 4B (Homo sapiens) (UniProt Q07343); test: qHTS Assay for Inhibitors of PDE-IV (AID 607; active means well fitted activation curve with a large enough effect in the main read-out, with a control signal flat, not every such curve was filed as active; further: % of control where 0% means no effect)
Chain of 3',5'-cyclic-AMP phosphodiesterase 4B (Homo sapiens) (Q07343 whole entry, looked up): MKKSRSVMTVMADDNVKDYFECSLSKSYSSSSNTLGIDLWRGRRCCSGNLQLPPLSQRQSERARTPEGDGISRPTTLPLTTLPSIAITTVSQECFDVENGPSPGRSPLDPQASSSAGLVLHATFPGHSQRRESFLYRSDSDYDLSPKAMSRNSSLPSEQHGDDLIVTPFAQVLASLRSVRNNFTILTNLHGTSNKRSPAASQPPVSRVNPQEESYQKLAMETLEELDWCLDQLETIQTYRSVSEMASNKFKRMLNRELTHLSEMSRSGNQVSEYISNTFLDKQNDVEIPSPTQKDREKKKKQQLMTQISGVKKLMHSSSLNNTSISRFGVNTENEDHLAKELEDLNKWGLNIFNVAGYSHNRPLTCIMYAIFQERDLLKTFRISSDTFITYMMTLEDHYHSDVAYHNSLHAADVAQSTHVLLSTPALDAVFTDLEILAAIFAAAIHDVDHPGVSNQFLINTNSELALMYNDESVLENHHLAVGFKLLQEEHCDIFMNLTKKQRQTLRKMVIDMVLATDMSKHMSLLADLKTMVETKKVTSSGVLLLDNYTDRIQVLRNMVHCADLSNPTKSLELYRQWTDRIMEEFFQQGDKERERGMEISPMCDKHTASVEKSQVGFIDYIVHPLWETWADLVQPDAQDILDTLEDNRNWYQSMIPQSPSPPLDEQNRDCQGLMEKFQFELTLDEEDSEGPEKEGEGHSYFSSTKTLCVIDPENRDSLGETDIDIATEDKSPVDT
Summary of the method: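 Cell-based read-out of cAMP via a modified cyclic nucleotide-gated channel and membrane potential dye (535/590 nm) in HEK293 cells expressing PDE4 endogenously. Compounds tested up to 22.9 uM final; 100 uM RO 20-1724 reference.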

[5] = target: Guanine nucleotide-binding protein G(i) subunit alpha-1 (Homo sapiens) (UniProt P63096); test: qHTS Assay for Inhibitors of RGS12 GoLoco Motif Activity (Green Fluorophore) (AID 879);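 further: 0% = labeled peptide with Gαi1 and full inhibition = labeled peptide alone without protein; negative values mean loss of peptide binding seen as reduced polarization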
Summary of the method: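 Fluorescence polarization assay: 50 nM Gαi1 with 10 nM FITC-labeled RGS12 GoLoco peptide in 10 mM Tris pH 7.5, 150 mM NaCl, 0.1 mM GDP, 0.05% NP40, 10 min at room temperature with compound.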

[6] = qHTS Assay for Identification of Small Molecule Antagonists for NFkB Signaling Pathway (AID 895; active means well fitted inhibition curve with a large enough effect in the signal ratio, with a control signal flat, not every such curve was filed as active; the % refers to the signal ratio; further: on the % scale 0 is the no-effect control and ±100 the full control effect)
Summary of the method: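 NFkB-bla ME-180 cervical carcinoma cells with beta-lactamase reporter under NFkB response element; compounds added, then TNF alpha at 10 pM final (EC50), 5 h at 37 C. LiveBLAzer substrate 2 h, room temperature; emission 460/530 nm at 405 nm excitation.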

[7] = target: Pyruvate kinase (Leishmania mexicana) (UniProt Q27686); test: qHTS Validation Assay for Inhibitors of Leishmania Mexicana Pyruvate Kinase (AID 945);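 further: 0% = DMSO only neutral control wells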
Chain of Pyruvate kinase (Leishmania mexicana) (Q27686 2-499 E452W): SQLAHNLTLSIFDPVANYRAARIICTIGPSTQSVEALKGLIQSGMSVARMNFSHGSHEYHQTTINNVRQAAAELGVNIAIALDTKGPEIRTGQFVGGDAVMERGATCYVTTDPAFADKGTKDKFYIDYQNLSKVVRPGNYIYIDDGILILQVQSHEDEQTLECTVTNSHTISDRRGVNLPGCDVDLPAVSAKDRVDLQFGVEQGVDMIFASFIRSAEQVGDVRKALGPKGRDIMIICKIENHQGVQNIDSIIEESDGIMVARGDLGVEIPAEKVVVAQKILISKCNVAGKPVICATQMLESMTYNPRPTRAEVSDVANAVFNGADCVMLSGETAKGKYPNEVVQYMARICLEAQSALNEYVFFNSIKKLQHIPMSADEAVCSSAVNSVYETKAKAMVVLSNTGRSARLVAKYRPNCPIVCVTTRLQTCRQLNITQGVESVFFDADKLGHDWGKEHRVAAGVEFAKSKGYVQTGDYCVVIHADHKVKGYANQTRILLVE
Summary of the method: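 Compounds are tested as eight-point concentration series. Reactions contain 0.2 nM LmPYK E451W, 0.5 mM PEP, 0.1 mM ADP, 7 mM MgCl2 and 50 mM KCl at pH 7.2, run 1 h at room temperature, then read by PKLight luminescence.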

[8] = target: Pyruvate kinase PKM (Homo sapiens) (UniProt P14618); test: qHTS Assay for Activators of Human Muscle Pyruvate Kinase (AID 954; active means well fitted curve in the direction sought with a large enough effect, not every such curve was filed as active;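 further: 0% = uninhibited enzyme and -100% = no enzyme or full thiadiazolimine inhibition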)
Summary of the method: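 Human PKM2 activity is measured as ATP generation, detected by luciferase-coupled luminescence. The enzyme (0.1 nM) acts on 0.5 mM PEP and 0.1 mM ADP for 1 h at ambient temperature; data are normalized to uninhibited and full-inhibition wells.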

[9] = target: Alpha-galactosidase (Coffea arabica) (UniProt Q42656); test: Counterscreen for Glucocerebrosidase Inhibitors: qHTS Assay for Coffee Bean alpha-Galactosidase at pH 4.5 (AID 957);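 further: plate controls were enzyme alone for no effect and no enzyme for full effect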
Chain of Alpha-galactosidase (Coffea arabica) (Q42656 whole entry, looked up): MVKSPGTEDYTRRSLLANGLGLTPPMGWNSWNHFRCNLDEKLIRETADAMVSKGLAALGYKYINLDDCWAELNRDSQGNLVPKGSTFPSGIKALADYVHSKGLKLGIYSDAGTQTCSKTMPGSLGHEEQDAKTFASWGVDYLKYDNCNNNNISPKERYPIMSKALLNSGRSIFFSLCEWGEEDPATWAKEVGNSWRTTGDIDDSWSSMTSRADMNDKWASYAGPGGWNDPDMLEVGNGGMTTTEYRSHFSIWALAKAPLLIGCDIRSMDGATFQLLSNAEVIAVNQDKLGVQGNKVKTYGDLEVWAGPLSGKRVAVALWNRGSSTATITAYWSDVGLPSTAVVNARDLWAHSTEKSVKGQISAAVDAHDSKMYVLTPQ
Summary of the method: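 AC50 values derive from Hill-equation modeling of concentration-response data, normalized to no-enzyme and full-activity controls. The pH 4.5 citrate assay used 2 nM coffee bean enzyme and 80 uM fluorogenic substrate for 20 min.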

[10] = target: Alpha-galactosidase A (Homo sapiens) (UniProt P06280); test: Counterscreen for Glucocerebrosidase Inhibitors: qHTS Assay for Human alpha-Galactosidase at pH 4.5 (AID 992); further: 0% is about no effect
Summary of the method: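 Quantitative HTS: compounds tested from 0.7 nM up to 77 uM against 2 nM enzyme with 80 uM 4-MU alpha-D-galactopyranoside. The 20 min room-temperature reaction is stopped with 1M NaOH/1M glycine, pH 10.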

[11] = target: alpha-glucosidase (Oryza sativa, rice) (UniProt Q653V4); test: Counterscreen for Glucocerebrosidase Inhibitors: qHTS Assay for Rice alpha-Glucosidase at pH 5.0 (AID 997);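 further: 0% = full activity with enzyme and -100% = basal without enzyme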
Summary of the method: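 Rice alpha-glucosidase (4 nM final) with 400 uM 4-methylumbelliferyl-alpha-D-glucopyranoside in citrate buffer pH 5.0, 20 min at room temperature, stopped at pH 10; fluorescence 365/440 nm, compounds 0.7 nM–77 uM, AC50 from Hill fits.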

[12] = target: Alpha-galactosidase (Coffea arabica) (UniProt Q42656); test: Counterscreen for Glucocerebrosidase Inhibitors: qHTS Assay for Coffee Bean alpha-Galactosidase at pH 5.9 (AID 998);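 further: plate controls were uninhibited enzyme for no effect and no-enzyme basal signal for full effect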
Summary of the method: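 Green coffee bean enzyme (2 nM final) was incubated with compounds (0.7 nM–77 uM) and 4-methylumbelliferyl alpha-D-galactopyranoside (80 uM) in citrate buffer pH 5.9, 20 min at room temperature. High-pH stop; fluorescence 365/440 nm; AC50 from Hill fits.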

[13] = Validation of Assay for Modulators of Lamin A Splicing (AID 1459; active means well fitted curve in the direction sought with a large enough effect in the signal ratio; the % refers to the signal ratio;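 further: cells exposed to compound for two days before reading; 0% is about no effect; ratio rise marks activators and ratio drop marks inhibitors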)
Summary of the method: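 Dual-reporter HeLa S3 line (lamin A-EGFP minigene, DsRed2) treated with compounds 48 hrs, 0.5% DMSO final. Endpoint: EGFP/DsRed2 total intensity ratio from laser-scanning microplate cytometry.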

[14] = qHTS Assay for Lipid Storage Modulators (AID 1519; calls by dose curve); details: Drosophila S3 cells, BODIPY lipid droplet/cell ratio, laser cytometry, cells loaded with oleic acid
Summary of the method: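 Cells seeded at 5,000 per well were treated with compounds over a concentration series and loaded with oleic acid (400 uM, as added). Lipid droplet fluorescence (488 nm excitation, 500-530 nm channel) was read by laser-scanning cytometry and normalized to 20 uM Triacsin C.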

[15] = Counterscreen for APE1 Inhibitors: Fluorescent Dye Displacement Validation Assay (AID 1707);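 further: plate controls were ThO with dsDNA and no compound for no effect and ThO without dsDNA for full effect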
Summary of the method: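 Compounds are scored by their ability to displace Thiazole Orange (250 nM) from a 50 nM TAMRA-tagged duplex bearing a tetrahydrofuran abasic site. Buffer is 50 mM Tris-HCl pH7.5, 50mM NaCl, 2 mM MgCl2, 0.01% Tween-20.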

[16] = target: Endonuclease 4 (Escherichia coli (strain K12)) (UniProt P0A6C1); test: Counterscreen for APE1 Inhibitors: qHTS Validation Assay for Inhibitors of Endonuclease IV (AID 1708); further: on the % scale 0 is the no-effect control and ±100 the full control effect
Summary of the method: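 2 nM enzyme was preincubated with compounds for 15 min at room temperature in 50 mM Tris-HCl pH 7.5, 50 mM NaCl, 2 mM MgCl2, 1 mM DTT, 0.01% Tween-20. 50 nM THF-abasic TAMRA/BHQ-2 duplex substrate started the reaction.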

[17] = qHTS for differential inhibitors of proliferation of Plasmodium falciparum line 3D7 (AID 1876);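 further: parasite growth measured after three days of culture; 0% = vehicle wells and -100% = reference inhibitor wells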
[18] = qHTS for differential inhibitors of proliferation of Plasmodium falciparum line D10 (AID 1877);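 further: parasites grown with compound for 72 h before DNA staining; plate controls were vehicle wells for no effect and reference inhibitor wells for full effect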
[19] = qHTS for differential inhibitors of proliferation of Plasmodium falciparum line Dd2 (AID 1882); details: Potency: Plasmodium falciparum Dd2 proliferation inhibition;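 further: compound exposure of 72 h on infected erythrocytes; plate controls were DMSO vehicle for no effect and 0.29 µM artemisinin for full effect; nearly all actives have a fitted effect of over 65% in size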
Summary of the method: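 SYBR Green I DNA fluorescence read-out, ex 485/em 535 nm. Signals were normalized to 0.29 uM artemisinin and DMSO wells, then corrected using vehicle-only plates flanking each stack. Parasite growth ran 72 h in erythrocytes before lysis.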

[20] = qHTS for differential inhibitors of proliferation of Plasmodium falciparum line HB3 (AID 1886); details: Potency: Plasmodium falciparum HB3 proliferation inhibition;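 further: parasites grown with compound for 72 h before SYBR Green readout; plate controls were vehicle for no effect and reference inhibitor for full effect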
[21] = qHTS Assay for Modulators of Human Peripheral Myelin Protein 22 (PMP22) Expression/Activity (AID 1967; active means well fitted curve in the direction sought with a large enough effect in the signal ratio; the % refers to the signal ratio;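 further: 0% = untreated cells and 100% end not stated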)
Summary of the method: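 Engineered MSC80 cells, Pmp22-promoter green and EF-alpha red luciferase reporters; 24h compound treatment at 37 °C. Concentration-response fits on green, red and ratio signals, each overlap-corrected, with %Activity normalized to untreated wells.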

[22] = target: Ferritin light chain (Equus caballus) (UniProt P02791); test: qHTS Validation Assay for Identification of Novel General Anesthetics (AID 2323); further: on the % scale 0 is the no-effect control and ±100 the full control effect
Summary of the method: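 Normalized fluorescence response, scaled between free 1-AMA and 1-AMA/apoferritin complex, fitted to a four-parameter Hill equation for concentration-effect values. Binding mix: 10 uM horse-spleen apoferritin, 50% saturated 1-AMA in PBS; read 380/535 nm after 10 min.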

[23] = target: ATP-dependent DNA helicase Q1 (Homo sapiens) (UniProt P46063); test: qHTS Validation Assay for Inhibitors of RecQ-Like Dna Helicase 1 (RECQ1) (AID 2353);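 further: plate controls were DMSO vehicle for no effect and enzyme-free control for full effect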
Summary of the method: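 50 nM RECQ1T1 preincubated 15 min with compound in Tris pH 8.0 buffer with MgCl2, DTT, Tween-20 and 2.5 ug/ml poly(dI-dC); started with 200 nM TAMRA/BHQ-2 forked duplex and 2 mM ATP. Unwinding read as fluorescence (525/598 nm), two reads 2 h apart.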

[24] = target: RecQ-like DNA helicase BLM (Homo sapiens) (UniProt P54132); test: qHTS Validation Assay for Inhibitors of Bloom's syndrome helicase (BLM) (AID 2364);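 further: plate controls were DMSO vehicle for no effect and enzyme-free control for full effect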
Summary of the method: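 BLM 50 nM in 25 mM Tris-HCl pH 8.0, 5 mM NaCl, 2 mM MgCl2, 1 mM DTT, 0.01% Tween-20, 2.5 ug/ml poly(dI-dC); 15 min cpd preinc, RT. Start: 200 nM forked DNA + 2 mM ATP (final). TAMRA read, 2 reads 2 h apart.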

[25] = Validation screen for small molecules that induce DNA re-replication in MCF 10A normal breast cells (AID 463097); further: 0% is about no effect; nearly all actives have a fitted effect of over 60% in size
Summary of the method: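 Following 48 hr compound incubation (37 C, 5% CO2), MCF 10A cells receive Hoechst for 40 min at 37 C. Nuclei are then scanned (excitation 405 nm, emission 500-530 nm) for total fluorescence intensity.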

[26] = Quantitative high throughput screen for delayed death inhibitors of the malarial parasite plastid, 96 hour incubation (AID 488745);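 further: luciferase-expressing P. falciparum in erythrocytes at 2% hematocrit and 0.1% parasitemia; on the % scale 0 is the no-effect control and ±100 the full control effect; nearly all actives have a fitted effect of over 70% in size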
Summary of the method: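 Growth of reporter-bearing P. falciparum in red cells is measured after 96 h with compound, covering two erythrocytic cycles. Luminescence from the integrated luciferase serves as the growth signal.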

[27] = target: M-phase phosphoprotein 8 (Homo sapiens) (UniProt Q99549); test: qHTS Validation Assay for Inhibitors for MPP8 Chromodomain Interactions with Methylated Histone Tails (AID 488949);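 further: 50 nM MPP8 with 50 nM peptide preformed then compounds added for 30 min; AlphaScreen signal from MPP8 chromodomain bound to biotinylated H3K9me3 peptide; top concentration of the series differs between compounds; on the % scale 0 is the no-effect control and ±100 the full control effect; nearly all actives have a fitted effect of over 55% in size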
Chain of M-phase phosphoprotein 8 (Homo sapiens) (Q99549 whole entry, looked up): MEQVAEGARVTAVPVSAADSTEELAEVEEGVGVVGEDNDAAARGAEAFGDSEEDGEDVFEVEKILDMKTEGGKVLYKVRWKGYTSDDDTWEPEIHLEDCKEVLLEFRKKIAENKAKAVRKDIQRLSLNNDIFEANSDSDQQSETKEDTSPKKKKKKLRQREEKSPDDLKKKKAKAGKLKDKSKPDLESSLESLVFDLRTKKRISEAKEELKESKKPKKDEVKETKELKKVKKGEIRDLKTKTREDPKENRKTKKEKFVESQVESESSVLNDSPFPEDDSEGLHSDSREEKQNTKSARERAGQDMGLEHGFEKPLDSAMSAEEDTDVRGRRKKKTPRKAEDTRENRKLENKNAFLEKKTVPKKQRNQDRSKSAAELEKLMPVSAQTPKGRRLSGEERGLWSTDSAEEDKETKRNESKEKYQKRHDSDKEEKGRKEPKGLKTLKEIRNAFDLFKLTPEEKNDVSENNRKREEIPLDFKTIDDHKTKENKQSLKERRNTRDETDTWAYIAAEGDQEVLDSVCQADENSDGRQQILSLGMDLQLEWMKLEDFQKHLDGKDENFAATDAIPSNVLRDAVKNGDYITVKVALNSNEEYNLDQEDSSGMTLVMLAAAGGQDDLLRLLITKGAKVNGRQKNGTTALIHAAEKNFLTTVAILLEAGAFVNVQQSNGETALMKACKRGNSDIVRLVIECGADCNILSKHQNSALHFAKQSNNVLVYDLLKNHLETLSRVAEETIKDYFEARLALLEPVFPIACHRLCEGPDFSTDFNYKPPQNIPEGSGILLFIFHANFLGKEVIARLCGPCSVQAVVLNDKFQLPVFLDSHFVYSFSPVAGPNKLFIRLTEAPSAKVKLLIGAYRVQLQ
Summary of the method: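 Chemiluminescent proximity assay: histidine-tag capture via nickel acceptor beads, biotin peptide via streptavidin donor beads. Protein and peptide each at 50 nM, pH 7.4, with 30 min incubations at room temperature for complex formation, compound exposure and bead binding.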

[28] = target: Transient receptor potential cation channel subfamily V member 1 (Homo sapiens) (UniProt Q8NER1); test: HTS Assay for Compounds that Act as Enhancers of the Vanilloid Receptor 1 (AID 488979); further: 0% is about no effect
Chain of Transient receptor potential cation channel subfamily V member 1 (Homo sapiens) (Q8NER1 whole entry, looked up): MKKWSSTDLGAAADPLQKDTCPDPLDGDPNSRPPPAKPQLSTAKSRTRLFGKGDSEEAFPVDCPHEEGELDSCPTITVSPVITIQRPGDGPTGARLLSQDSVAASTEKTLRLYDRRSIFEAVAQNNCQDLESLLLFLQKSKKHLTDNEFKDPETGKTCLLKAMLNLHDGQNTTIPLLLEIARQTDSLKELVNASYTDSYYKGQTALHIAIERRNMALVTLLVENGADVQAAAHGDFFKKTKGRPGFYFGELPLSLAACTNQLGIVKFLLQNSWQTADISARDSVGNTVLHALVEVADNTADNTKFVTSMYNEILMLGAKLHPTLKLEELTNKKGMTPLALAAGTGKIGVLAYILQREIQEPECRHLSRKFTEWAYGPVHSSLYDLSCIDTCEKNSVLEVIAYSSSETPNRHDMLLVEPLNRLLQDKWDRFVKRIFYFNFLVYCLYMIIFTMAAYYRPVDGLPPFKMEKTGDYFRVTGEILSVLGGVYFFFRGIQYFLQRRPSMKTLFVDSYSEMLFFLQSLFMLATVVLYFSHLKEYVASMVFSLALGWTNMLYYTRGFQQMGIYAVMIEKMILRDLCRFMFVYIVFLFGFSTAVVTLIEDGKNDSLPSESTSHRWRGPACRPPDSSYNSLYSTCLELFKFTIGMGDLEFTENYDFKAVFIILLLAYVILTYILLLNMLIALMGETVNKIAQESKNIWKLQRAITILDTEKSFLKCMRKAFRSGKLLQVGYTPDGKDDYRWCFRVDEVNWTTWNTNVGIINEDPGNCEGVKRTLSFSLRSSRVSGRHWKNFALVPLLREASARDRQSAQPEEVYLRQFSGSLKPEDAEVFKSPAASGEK
Summary of the method: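 TRPV1-expressing cells loaded with Fluo-8 calcium dye; compounds added and calcium influx read kinetically for 3 min (agonist phase), then capsaicin at EC20 added and read 2 min more for enhancement. Fluorescence ex 480/em 520 nm.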

[29] = target: Thyrotropin receptor (Homo sapiens) (UniProt P16473); test: qHTS Assay for Antagonists of the Thyroid Stimulating Hormone Receptor (AID 488980); further: 0% is about no effect
Summary of the method: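 Inhibition of TSH-stimulated cAMP accumulation was quantified by homogeneous time-resolved FRET in TSHR-transfected HEK293 cells. Agonist: TSH, 4 nM final (EC80).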

[30] = target: Thyrotropin-releasing hormone receptor (Homo sapiens) (UniProt P34981); test: qHTS for Small Molecule Agonists and Allosteric Enhancers of Human TRH Receptor: Validation Screen for Agonists (AID 493127;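 active means calcium activation more than 3 SD above the typical response in the agonist read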;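 further: intracellular calcium rise by fluo-8 fluorescence before TRH EC20 addition; 0% is about no effect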); details: TRH receptor agonist cell assay; at 2 µM; stronger effect = higher value
Summary of the method: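 Gq-coupled calcium mobilization in TRHR cells after compound addition, monitored kinetically with fluo-8 dye on an FDSS reader.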

[31] = target: Galactokinase (Homo sapiens) (UniProt P51570); test: qHTS Validation Assay for Inhibitors of Human Galactokinase (GALK) (AID 493189); further: 0% is about no effect
Chain of Galactokinase (Homo sapiens) (P51570 whole entry, looked up): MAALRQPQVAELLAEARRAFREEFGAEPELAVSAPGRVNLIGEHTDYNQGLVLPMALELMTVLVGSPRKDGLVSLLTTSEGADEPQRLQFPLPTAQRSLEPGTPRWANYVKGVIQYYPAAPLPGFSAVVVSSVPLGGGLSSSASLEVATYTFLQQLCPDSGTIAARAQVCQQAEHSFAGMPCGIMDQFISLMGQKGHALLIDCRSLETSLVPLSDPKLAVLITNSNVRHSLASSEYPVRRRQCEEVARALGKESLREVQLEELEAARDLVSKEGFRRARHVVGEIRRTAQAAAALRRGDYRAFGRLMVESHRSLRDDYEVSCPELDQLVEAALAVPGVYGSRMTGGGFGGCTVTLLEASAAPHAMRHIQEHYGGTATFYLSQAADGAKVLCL
Summary of the method: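 Enzyme activity is inferred from ATP consumption: human GALK phosphorylates galactose (100 uM) using 35 uM ATP for 1 h at room temperature, and luciferase-based Kinase-Glo Plus reports unconsumed ATP.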

[32] = Validation screen for small molecules that induce DNA re-replication in SW480 colon adenocarcinoma cells (AID 504364); further: 0% is about no effect
Summary of the method: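 Cells are treated 48 hr with test compound, stained 40 min with Hoechst at 37 C, and scanned for nuclear fluorescence; compounds inducing re-replication increase nuclei with elevated intensity.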

[33] = target: DNA dC->dU-editing enzyme APOBEC-3G (Homo sapiens) (UniProt Q9HC16); test: qHTS for inhibitors of Vif-A3G interactions: Validation (AID 588379); further: 0% is about no effect
Chain of DNA dC->dU-editing enzyme APOBEC-3G (Homo sapiens) (Q9HC16 whole entry, looked up): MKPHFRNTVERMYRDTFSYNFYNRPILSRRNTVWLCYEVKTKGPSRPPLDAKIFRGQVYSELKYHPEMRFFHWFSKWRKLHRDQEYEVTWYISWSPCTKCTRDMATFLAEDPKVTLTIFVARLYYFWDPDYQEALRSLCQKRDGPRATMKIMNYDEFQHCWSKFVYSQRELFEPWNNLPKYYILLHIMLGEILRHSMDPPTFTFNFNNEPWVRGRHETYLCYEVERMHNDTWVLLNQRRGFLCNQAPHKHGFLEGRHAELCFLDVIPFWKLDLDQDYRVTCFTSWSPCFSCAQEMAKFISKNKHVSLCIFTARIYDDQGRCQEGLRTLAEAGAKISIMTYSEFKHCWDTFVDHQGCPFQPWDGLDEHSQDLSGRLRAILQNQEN
Summary of the method: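 HeLa cells stably expressing Vif and A3G-eYFP, 700 cells/well, incubated overnight at 37 deg C, then exposed to compound overnight at 37 deg C. Inhibition of Vif-mediated degradation read as increased yellow fluorescence (Ex 488/Em 500-530) by laser-scanning cytometry.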

[34] = system: Zika virus NS2B-NS3 protease; test: Primary screen GU AMC qHTS for Zika virus inhibitors (AID 1347154);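 further: 0% = no-inhibitor control and -100% = no-enzyme control; nearly all actives have a fitted effect of over 70% in size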
Summary of the method: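 Unlinked Zika NS2B hydrophilic domain/NS3 protease domain noncovalent complex (25 nM final) in 10 mM Tris-HCl pH 8.0, 0.01% Tween 20, with AMC peptide substrate. Fluorescence (ex 340, em 450 nm) change over 15 min, room temperature; percent inhibition fitted to 4-parameter Hill equation.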

CN1CCN(c2ccc3ccccc3n2)CC1
inactive: activity change, negative = inhibition [1] -20.6% | Potency [2] > 46 µM | outcome [3] | Potency [4] | outcome [5] | Potency [6] | outcome [7] | outcome [8] | outcome [9] | outcome [10] | outcome [11] | outcome [12] | outcome [13] | activity change, negative = inhibition ([14]; at 57.5 µM (top of the series)) -1.18% and 2.43% | Potency [15] | outcome [16] | Potency [17] | Potency [18] | Potency [19] | Potency [20] | outcome [21] | outcome [22] | Potency [23] | Potency [24] | Potency [25] | Potency [26] | Potency [27] | outcome [28] | outcome [29] | activation [30] 1.56% | outcome [31] | Potency [32] | Potency [33] | Potency [34]
12.4% and -14.2%: max response ([14]; measured here: lipid channel max response)
12.9% and -15.1%: max response ([14]; measured here: cell count channel max response)
